Test [1] is described as follows: qHTS for Inhibitors of the Functional Ribonucleoprotein Complex (vRNP) of Lassa (LASV) Arenavirus: LASV Primary Screen - GLuc reporter signal (AID 1347082; calls by dose curve; tested in HEK293 reporter line; also: series mostly up to about 57 µM; nearly all actives have a fitted effect of over 60% in size).
Test [2] is described as follows: qHTS for Inhibitors of the Functional Ribonucleoprotein Complex (vRNP) of Lassa (LASV) Arenavirus: Viability assay - alamar blue signal for LASV Primary Screen (AID 1347083; calls by dose curve; tested in HEK293 reporter line; also: series mostly up to about 57 µM; nearly all actives have a fitted effect of over 80% in size). (Quantitative high-throughput screening tests each substance at several concentrations.)
The nature of test [3]: qHTS for Inhibitors of the Functional Ribonucleoprotein Complex (vRNP) of Lymphocytic Choriomeningitis Arenaviruses (LCMV): Viability assay - alamar blue signal for LCMV Primary Screen (AID 1347085; calls by dose curve; tested in HEK293 reporter line; also: series mostly up to about 57 µM; nearly all actives have a fitted effect of over 80% in size).
Test [4] concerns the target Nucleoprotein (Lymphocytic choriomeningitis virus (strain Armstrong)) (UniProt P09992). Description: qHTS for Inhibitors of the Functional Ribonucleoprotein Complex (vRNP) of Lymphocytic Choriomeningitis Arenaviruses (LCMV): LCMV Primary Screen - GLuc reporter signal (AID 1347086; calls by dose curve; also: series mostly up to about 57 µM; nearly all actives have a fitted effect of over 70% in size).
A short description of test [5]: qHTS of pediatric cancer cell lines to identify multiple opportunities for drug repurposing: Primary screen for TC32 cells (AID 1347089). Also: nearly all actives have a fitted effect of over 60% in size. The method, boiled down: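 A viability screen of TC32 cells was run over 48 h, with primary MIPE doses spanning 0.78 nM–46 µM and NPC doses 0.59 nM–46 µM. ATP luminescence (CellTiter-Glo) served as the read-out.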
Test [6] is described as follows: qHTS of pediatric cancer cell lines to identify multiple opportunities for drug repurposing: Primary screen for DAOY cells (AID 1347090). Also: series mostly up to about 46 µM; nearly all actives have a fitted effect of over 55% in size. Put shortly: (§1)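 Eight- or eleven-point concentration series, 48 h treatment at 37 degrees C in growth media; readout CellTiter-Glo luminescence. Potency and efficacy were taken from the concentration-response curves.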
Test [7] in a line: qHTS of pediatric cancer cell lines to identify multiple opportunities for drug repurposing: Primary screen for SJ-GBM2 cells (AID 1347091). The method, boiled down:
as §1

The nature of test [8]: qHTS of pediatric cancer cell lines to identify multiple opportunities for drug repurposing: Primary screen for A673 cells (AID 1347092). Also: nearly all actives have a fitted effect of over 45% in size. The method, boiled down:
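Titration-based qHTS on A673 cells: MIPE compounds spanned 11 points (0.78 nM to 46 µM final), NPC compounds 8 points (0.59 nM to 46 µM final). Viability after 48 h was measured by ATP luminescence.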

Test [9] is described as follows: qHTS of pediatric cancer cell lines to identify multiple opportunities for drug repurposing: Primary screen for SK-N-MC cells (AID 1347093). Also: series mostly up to about 46 µM. Put shortly: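 Metabolically active cells were quantified by ATP-dependent luminescence (CellTiter-Glo, 15 min at room temperature) following 48 h treatment. Cells had been plated at 500-1,000 per well and settled for 5 h beforehand.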

Test [10] can be described thus: qHTS of pediatric cancer cell lines to identify multiple opportunities for drug repurposing: Primary screen for BT-37 cells (AID 1347094). Also: series mostly up to about 57 µM. Put shortly:
(§2)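 CRCs from 8- or 11-point titrations (lowest final 0.59 nM NPC, 0.78 nM MIPE). Cell viability: CellTiter-Glo after 48 h incubation, 15 min room-temperature development, luminescence imaging.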

Test [11] is described as follows: qHTS of pediatric cancer cell lines to identify multiple opportunities for drug repurposing: Primary screen for NB-EBc1 cells (AID 1347095). The method, boiled down:
as §2

Test [12] can be described thus: qHTS of pediatric cancer cell lines to identify multiple opportunities for drug repurposing: Primary screen for U-2 OS cells (AID 1347096). Also: nearly all actives have a fitted effect of over 50% in size. Put shortly: (§3)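 Cells (500-1,000/well) in growth media were settled 5 h at 37 degrees C, then given compounds for 48 h. Viability was read as CellTiter-Glo luminescence. Primary runs used MIPE at 11 points (0.78 nM-46 µM) and NPC at 8 points (0.59 nM-46 µM); follow-ups used 11 points.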

The nature of test [13]: qHTS of pediatric cancer cell lines to identify multiple opportunities for drug repurposing: Primary screen for Saos-2 cells (AID 1347097). Also: nearly all actives have a fitted effect of over 40% in size. Also: potency is read from the fitted curve at half-maximal effect. Put shortly:
as §2

Test [14] is described as follows: qHTS of pediatric cancer cell lines to identify multiple opportunities for drug repurposing: Primary screen for SK-N-SH cells (AID 1347098).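 Also: DMSO served as neutral control and bortezomib at 2.3 µM as positive control; nearly all actives have a fitted effect of over 65% in size.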 The method, boiled down:
(§4)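 Cells (500-1,000/well) rested 5 h, then received compounds for 48 h; metabolically active cells were measured by CellTiter-Glo luminescence. Final concentrations spanned up to 46 µM (MIPE, 11-point) or 0.59 nM-46 µM (NPC, 8-point) in primary screens, 11-point in follow-ups.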

Test [15] can be described thus: qHTS of pediatric cancer cell lines to identify multiple opportunities for drug repurposing: Primary screen for NB1643 cells (AID 1347099). Also: nearly all actives have a fitted effect of over 50% in size. The method, boiled down:
as §2

Test [16] in a line: qHTS of pediatric cancer cell lines to identify multiple opportunities for drug repurposing: Primary screen for LAN-5 cells (AID 1347100). Put shortly:
as §3

Test [17] is described as follows: qHTS of pediatric cancer cell lines to identify multiple opportunities for drug repurposing: Primary screen for BT-12 cells (AID 1347101). Also: nearly all actives have a fitted effect of over 25% in size. The method, boiled down: as §4
A short description of test [18]: qHTS of pediatric cancer cell lines to identify multiple opportunities for drug repurposing: Primary screen for Rh18 cells (AID 1347102). Also: nearly all actives have a fitted effect of over 65% in size. The method, boiled down:
as §3

From PubChem BioAssay (NCATS) come the findings set out here.

Inconclusive results are not listed. Activity calls are given as the source filed them. Unless noted, calls follow the shape of the dose curve; as a rule, active = well fitted curve in the direction sought with a large enough effect; inconclusive = small, poorly fitted or top-dose-only effect, or another doubt; inactive = no such curve, though single readings can be large; an effect the other way counts as inactive or inconclusive.

Chain of Nucleoprotein (Lymphocytic choriomeningitis virus (strain Armstrong)) (P09992 whole entry, looked up): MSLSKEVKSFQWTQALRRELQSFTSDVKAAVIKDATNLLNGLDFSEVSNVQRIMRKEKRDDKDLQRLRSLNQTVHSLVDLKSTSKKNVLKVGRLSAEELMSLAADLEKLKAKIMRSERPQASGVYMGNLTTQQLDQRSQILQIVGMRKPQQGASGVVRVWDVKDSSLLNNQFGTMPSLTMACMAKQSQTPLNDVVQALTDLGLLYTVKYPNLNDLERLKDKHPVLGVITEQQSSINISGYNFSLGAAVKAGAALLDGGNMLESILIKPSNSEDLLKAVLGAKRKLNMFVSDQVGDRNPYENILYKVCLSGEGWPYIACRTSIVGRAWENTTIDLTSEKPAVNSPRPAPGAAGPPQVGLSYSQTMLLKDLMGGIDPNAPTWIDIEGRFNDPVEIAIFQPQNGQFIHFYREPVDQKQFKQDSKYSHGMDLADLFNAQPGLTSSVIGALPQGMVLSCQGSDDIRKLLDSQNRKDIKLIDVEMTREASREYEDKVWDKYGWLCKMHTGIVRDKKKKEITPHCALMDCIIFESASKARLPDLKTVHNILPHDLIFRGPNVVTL

Take `CC(=O)Oc1ccc(C(=C2CCCCC2)c2ccc(OC(C)=O)cc2)cc1`: the Potency entry in [1], in [2], in test [3] and in test [4] was “inactive” throughout.
As for `CC[C@H](NC(C)C)[C@H](O)c1ccc(O)c2[nH]c(=O)ccc12`, the Potency entry in test [1], in [2], in test [3] and in test [4] was “inactive” each time.
Take `CN1[C@@H]2CC[C@H]1CC(NC(=O)n1c(=O)[nH]c3ccccc31)C2` (some centres undefined): the Potency entry in [1], in test [2], in test [3] and in test [4] was “inactive” throughout.
For `C[C@]12CC[C@H]3[C@@H](CCC4=CC(=O)CC[C@@]43C)[C@@H]1CC[C@@H]2C(=O)CO`, the Potency entry in test [1], in test [2], in [3] and in test [4] was “inactive” each time.
For `O=C(Nc1ccc(S(=O)(=O)N2CCOCC2)cc1)c1cc(Cl)ccc1NS(=O)(=O)c1ccc(Cl)s1`, the Potency result in [1], in [2], in test [3] and in test [4] was “inactive” throughout.
Regarding `CN(C)CCCSc1ccccc1NC(=O)/C=C/c1ccccc1`, the Potency entry in test [1], in [2], in [3] and in test [4] was “inactive” throughout.
As for `CCCCCCOC(=O)NC(=N)c1ccc(NCc2nc3cc(C(=O)N(CCC(=O)OCC)c4ccccn4)ccc3n2C)cc1`, the Potency entry in [1], in [2], in test [3] and in test [4] was “inactive” each time.
Take `CCN1CCCC1CNC(=O)C(O)(c1ccccc1)c1ccccc1` (centres undefined): the Potency result in [1], in [2], in test [3], in test [4], in test [5] and in test [6] was “inactive” throughout. Besides, the Potency result in test [7], in [8], in [9], in test [10], in test [11] and in test [12] was “inactive” each time. The Potency result in [13], in test [14], in test [15], in [16], in test [17] and in [18] was “inactive” in each case.
`Cc1cc(C)c(/C=C2\C(=O)Nc3ccccc32)[nH]1`: the Potency result in test [1], in [2], in [3] and in test [4] was “inactive” throughout.
`CCCCC1C(=O)NC(=O)N(C2CCCCC2)C1=O` (centres undefined): the Potency entry in test [1], in test [2], in test [3], in [4], in test [5] and in [6] was “inactive” throughout. Besides, the Potency result in test [7], in test [8], in test [9], in [10], in test [11] and in test [12] was “inactive” throughout. The Potency result in test [13], in test [14], in test [15], in test [16], in test [17] and in test [18] was “inactive” each time.
Consider `N[C@@H](CSCCCO)C(=O)O`, for which the Potency result in test [1], in test [2], in test [3] and in [4] was “inactive” throughout.
Turning to `C[C@]12CC[C@H](O)CC1=CC[C@@H]1[C@@H]2CC[C@]2(C)C(=O)CC[C@@H]12`, the Potency entry in [1], in test [2], in test [3], in test [4], in test [5] and in test [6] was “inactive” throughout. Further, the Potency entry in [7], in [8], in [9], in test [10], in test [11] and in test [12] was “inactive” throughout. For the same molecule, the Potency result in test [13], in [14], in test [15], in test [16], in test [17] and in test [18] was “inactive” throughout.
Take `CCOC(=O)C1(c2ccccc2)CCN(CCc2ccc(N)cc2)CC1`: the Potency entry in test [1], in [2], in [3], in [4], in test [5] and in test [6] was “inactive” throughout. For the same molecule, the Potency result in [7], in [8], in [9], in test [10], in test [11] and in test [12] was “inactive” in each case. Besides, the Potency result in [13], in test [14], in test [15], in [16], in test [17] and in test [18] was “inactive” throughout.
Take `Cc1cccc(Cc2cnc[nH]2)c1C`: the Potency result in [1], in test [2], in [3], in [4], in test [5] and in test [6] was “inactive” throughout. In addition, the Potency result in test [7], in test [8], in test [9], in test [10], in test [11] and in [12] was “inactive” throughout. Besides, the Potency result in [14], in test [15], in test [16], in test [17] and in test [18] was “inactive” in each case. Besides, in test [13], the Potency is 29.9 µM (active).
Turning to `c1cc2c(c(N3CCNCC3)c1)OCCO2`, the Potency entry in [1], in test [2], in [3], in test [4], in test [5] and in test [6] was “inactive” each time. For the same molecule, the Potency entry in [7], in test [8], in [9], in test [10], in test [11] and in test [12] was “inactive” throughout. Moreover, the Potency entry in [13], in [14], in test [15], in [16], in test [17] and in test [18] was “inactive” in each case.
